This note sets out measurements from PubChem BioAssay (NCI).

About 79,000 compounds went through this panel and 15% of them were active in at least one assay; those are over-represented in the sample as a whole. A number with no mark means an inactive call. Active and inactive are the calls of the source. No stated cut-off is given here; in the data, active means growth inhibition above about 70%; inactive means the rest.

The experiment can be described thus: NCI Yeast Anticancer Drug Screen. Data for the mlh1 rad18 strain (AID 175). Particulars: S. cerevisiae mlh1 rad18 strain growth inhibition; at 5.0 µM (retest, dose inferred, filed as 0.5); active compounds read high. The method in brief:
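Read-out is yeast growth inhibition, calculated against vehicle-only controls. The compound was applied to a strain engineered with DNA damage repair alterations.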
`O=[n+]1c2c(n([O-])c3ccc4ccccc4c31)-c1cccc3cccc-2c13`: the growth inhibition is -2%. In the case of `COc1ccc(C(=O)Cc2ccc(Cl)cc2)cc1OC`, the growth inhibition is -17%. The figure for `CCN(CC)CCC(=O)c1ccc(Oc2ccc(C)cc2)cc1` is 22%. Regarding `BrC(Br)=C1C(=C(Br)Br)C(Br)C1Br` (stereo not given), the growth inhibition is 40%. To `O=C(O)C(Cc1cc(I)c(O)c(I)c1)c1ccccc1` (stereo not given) belongs 0%; to `CC1(C)OC2C(COC(c3ccccc3)(c3ccccc3)c3ccccc3)OC(n3ccc(=O)[nH]c3=O)C2O1` (stereo not given), 52%; to `Clc1ccc(C2=CCN3CC=C(c4ccc(Cl)cc4)C23)cc1`, 18%. The figure for `Nc1ccc([N+](=O)[O-])cc1Nc1c2ccccc2nc2ccccc12` is 2%. The figure for `COc1c2c3c(ccnc3c3ccccc13)C(=O)N2C` is 17%; for `O=C1/C(=C/c2ccc([N+](=O)[O-])cc2)CNC/C1=C\c1ccc([N+](=O)[O-])cc1` it is 96% (active); for `Clc1ccc(-c2nnn3ccccc23)cc1` it is 13%. For the molecule `O=Cc1ccc([N+](=O)[O-])o1`, the growth inhibition was 20%. To `CN(C)Cc1cc(C(C)(C)C)cc(C2CCCCC2)c1O` belongs 1%; to `COc1ccc2c(c1)CN([C@@H](C)[C@H]1CC[C@H]3[C@@H]4CC[C@H]5C[C@@H](O)CC[C@]5(C)[C@H]4CC[C@]13C)CO2`, 97% (active). The figure for `FC(F)(F)c1ccc(NC(=S)SCc2ccc3c(c2)OCO3)cc1` is -8%; for `Nc1cc(F)c2c(c1F)C(=O)c1cc(F)ccc1-2` it is 5%. The figure for `CC12CCCCC1CCC(Br)C2=O` (stereo not given) is -128%; for `CC(C)c1cc(O)c(C(C)(C)C)cc1Cl` it is 3%. `CCCOC(=O)CCCC(=O)N(CC)CC`: the growth inhibition was -5%. To `CCOC(=O)c1cc(Cc2ccccc2)c(=O)n(C)c1-c1ccccc1` belongs 2%. To `COS(=O)c1cc(Cl)cc(Cl)c1OC(=O)CSSCC(=O)Oc1c(Cl)cc(Cl)cc1S(=O)OC` (stereo not given) belongs 84% (active). For the molecule `ICCCCSc1cc(-c2ccccc2)[o+]c2ccccc12`, the growth inhibition is 11%. To `Nc1cc(Cl)c2c(c1)Cc1ccccc1-2` belongs 0%; to `Cc1ccc(S(=O)(=O)NCCSSCCNS(=O)(=O)c2ccc(C)cc2)cc1`, 1%; to `OC(Cc1cccnc1)(c1ccccc1)c1ccc(Cl)cc1` (stereo not given), -5%. To `Cc1ccc(C2=CC(=O)/C(=C\C(=O)c3ccc(Cl)cc3)O2)cc1` belongs 37%; to `O=C(Nc1ncnc2c1ncn2C1CC(O)C(CO)O1)c1ccccc1` (stereo not given), -4%; to `O=C1CSC(=S)N1c1ccc(F)cc1F`, 3%. The figure for `CCCOC(=O)C(Br)C(Br)C(=O)OCCC` (stereo not given) is 44%; for `c1ccc2nc3[nH]c4ccccc4c3cc2c1` it is 18%; for `O=S(=O)(c1ccc(NC(=S)NCc2ccncc2)cc1)N1CCCCC1` it is -27%. On to `Nc1ccccc1Sc1ccccc1`, for which the growth inhibition is 35%. To `CCC(Cl)COP(=O)(OCC(Cl)CC)OC(c1ccc(Cl)c(Cl)c1)P(=O)(OCC(Cl)CC)OCC(Cl)CC` (stereo not given) belongs 7%. The figure for `O=C(O)/C=C\c1cc2ccccc2c2ccccc12` is 18%; for `COC(=O)C1C2CC3c4[nH]c5cc(OC)c(Br)cc5c4CCN3CC2CC(OC(=O)c2cc(OC)c(OC)c(OC)c2)C1OC` (stereo not given) it is -30%. To `Cc1c2ccnc(-c3ccc(F)cc3)c2cc2c1[nH]c1ccccc12` belongs -3%.

Consider `COc1cc2cc[n+]3c4ccc([N+](=O)[O-])cc4ccc3c2cc1OC`, for which the growth inhibition was 66%. The figure for `CCCCCCCCC1N(C)CCCN1C` is -102%; for `CC1(C)OC2C(COC(c3ccccc3)(c3ccccc3)c3ccccc3)OC(n3cnc4c(=O)[nH]cnc43)C2O1` (stereo not given) it is 84% (active). The figure for `COc1cccc2c1C(=O)c1c(O)c3c(c(O)c1C2=O)C[C@@](O)(C(=O)CO)C[C@@H]3OC1CC(N(C)C)C(O)C(C)O1` (stereo not given in full) is 94% (active).
